Screening results: PubChem, National Center for Advancing Translational Sciences (NCATS)
The list is not random: actives were taken first. Their share in the collection is about 8%.
MCF10A rereplic: A quantitative high throughput screen for small molecules that induce DNA re-replication in MCF 10a normal breast cells | MCF 10A DNA re-replication, Hoechst nuclear intensity, 48 h | Potency, µM (top dose mostly 46.1 µM), without a hit: at the top dose activity, positive = re-replication, usual class: activators | 350,000 tested, 2.9% active | AID 624296, 2012; further: % of control where 0% means no effect; nearly all actives have a fitted effect of over 50% in size
HT1080NT lethal: qHTS for induction of synthetic lethality in tumor cells producing 2HG: qHTS for the HT-1080-NT fibrosarcoma cell line; HT-1080-NT fibrosarcoma viability, CellTiter-Glo ATP luminescence, 48 h; Potency, µM (titrated, usually from 46.1 µM), without a hit: top-dose activity, negative = less viability, usual class: cytotoxic; 360,000 tested, 1.6% active; AID 686970, 2013;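 further: NT is the 2HG producing partner of a matched IDH1 knockdown line; 0% = DMSO-treated cells and -100% = media-only wells without cells; nearly all actives have a fitted effect of over 55% in size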
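Compounds were tested in concentration-response format on HT-1080-NT cells for 48 hours at 37 degrees C. Cell viability came from CellTiter-Glo luminescence; curves were classified by r2, response magnitude and activity.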
KB-3-1 tox: qHTS assay for MDR1-selective chemotherapeutics: Primary screen using the parental adenocarcinoma cell KB-3-1. KB-3-1 viability, CellTiter-Glo ATP luminescence, 72 h. Potency, µM (doses to about 46.1 µM), usual class: cytotoxic. 400,000 tested, 1.4% active; further: on the % scale 0 is the no-effect control and ±100 the full control effect; nearly all actives have a fitted effect of over 60% in size
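Cells are dispensed, compounds pinned in, plates held at 37 °C for 72 h, then CellTiter-Glo is added and luminescence read after 10 minutes. Cell line: parental KB-3-1 in phenol-red-free DMEM, 10% FBS.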
KB-V1 MDR tox: qHTS assay for MDR1-selective chemotherapeutics: Primary screen using the drug-selected MDR subline cells KB-V1 | 400,000 tested, 3.4% active | Potency, µM (titrated, usually from 46.1 µM), actives largely listed as cytotoxic | KB-V1 MDR cells viability, CellTiter-Glo, 72 h; further: on the % scale 0 is the no-effect control and ±100 the full control effect; nearly all actives have a fitted effect of over 60% in size
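Potencies derive from concentration-effect curves fitted to normalized luminescence (CellTiter-Glo) of KB-V1 cells treated for 72 h at 37 degrees C in phenol-red-free DMEM containing 10% FBS.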
HT1080 IDH1KD tx: qHTS for induction of synthetic lethality in tumor cells producing 2HG: qHTS for the HT-1080-IDH1KD cell line; Potency, µM (highest dose often 46.1 µM), inactives show at the highest dose activity, negative = toxicity, most hits filed as cytotoxic; HT-1080 IDH1 knockdown viability, ATP luminescence, 48 h; 360,000 tested, 2% active;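 further: 0% = DMSO wells and -100% = cell-free medium wells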
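Using the IDH1-knockdown HT-1080 line run in the same batch and compound series as the NT line, viability after 48 h at 37 °C was determined by CellTiter-Glo luminescence and expressed as % activity.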
SW480 rereplic: A quantitative high throughput screen for small molecules that induce DNA re-replication in SW480 colon adenocarcinoma cells | AID 624297, 2012 | Potency, µM (top dose mostly 46.1 µM), without a hit: top-dose re-replication activation, hits mostly activators | SW480 DNA re-replication, Hoechst DNA content imaging, 48 h | 340,000 tested, 1.8% active; further: % of control where 0% means no effect; nearly all actives have a fitted effect of over 55% in size
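250 cells/well; 23 nL cpd via pin tool; 48 hr, 37 C, 5% CO2; Hoechst 40 min; imager read of total nuclear intensity, ex 405/em 500-530 nm.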
Active calls of the source: *; i = inactive; ? = inconclusive; nt = no result shown; [ ] = dose if it differs, or a comment. The call rests on the fitted dose curve; in most records, active means well fitted curve in the direction sought with a large enough effect; inconclusive means small, poorly fitted or top-dose-only effect, or another doubt; inactive means no such curve, though single readings can be large; an effect the other way counts as inactive or inconclusive. Potency means the concentration at half of the fitted maximal effect.

SMILES | MCF10A rereplic | HT1080NT lethal | KB-3-1 tox | KB-V1 MDR tox | HT1080 IDH1KD tx | SW480 rereplic
O=C(NCCCN1CCN(c2ccc(F)cc2)CC1)NC12CC3CC(CC(C3)C1)C2 | ? | 16.4µM* | i | i | 14.6µM* | ?
COc1ccccc1/C=C/c1nc2ccccc2[nH]1 | nt | nt | i | i | nt | nt
C/C(=N\NC1=NCCN1)c1ccc(Cl)cc1 | ? | -22.6% | i | i | -17.4% | ?
Cc1ccc([C@@H]2CC(=O)[C@@H]3CN(S(=O)(=O)c4ccc(C)cc4)[C@H](c4ccc(Cl)cc4)C[C@@H]3N2S(=O)(=O)c2ccc(Cl)cc2)cc1 | nt | -2.9% | i | i | 6.8% | nt
Cc1cc(NC(=O)c2ccc(C(C)(C)C)cc2)no1 | 10.6% | 2.8% | i | i | -7.2% | 20.4%
COCCn1c(SCC(=O)Nc2sc(C)c(C)c2C#N)nnc1-c1ccc(OC)cc1 | 13.4% | 5.5% | i | 9.2µM* | 18.5% | -4.0%
Cc1ccc(NC(=O)CN2C(=O)CCc3cc(S(=O)(=O)N4CCOCC4)ccc32)cc1F | nt | nt | i | i | nt | nt
COc1ccc(-c2noc(C3CCCN(S(=O)(=O)c4ccc(C)c(Cl)c4)C3)n2)cc1OC (stereo not given) | ? | 9.1% | i | 3.66µM* | 25.5% | 2.4%
Cc1ccc(NC(=S)NC2CCSc3ccccc32)cc1C (stereo not given) | 18.4µM* | -19.1% | ? | i | -9.9% | 18.4µM*
O=C1/C(=C\c2ccc(Cl)c(Cl)c2)CN(C(=O)CCN2CCOCC2)C/C1=C/c1ccc(Cl)c(Cl)c1 | ? | 5.17µM* | 3.66µM* | ? | 5.17µM* | ?
O=C(NCc1ccccc1)C1=C[C@@H](c2csc3ccccc23)C[C@@H](OCCCCO)O1 | -5.9% | -27.6% | 5.8µM* | ? | ? | 14.2%
CC(=O)c1ccccc1NS(=O)(=O)c1c(C)nn(-c2ccccc2)c1C | 15.0% | -10.1% | i | 9.2µM* | -16.6% | -7.4%
CC12CCC(C(=O)NNc3ccccc3)(C(=O)C1=O)C2(C)C (stereo not given) | 16.4µM* | ? | i | i | ? | -0.7%
CCCS(=O)(=O)c1c(S(=O)(=O)CCC)c2c3ccccc3ccn2c1C(=O)OC | 4.6% | -3.9% | i | ? | -5.8% | -13.1%
CCOC(=O)c1ccccc1OC(=O)CS(=O)c1ccccc1[N+](=O)[O-] (stereo not given) | -15.8% | -13.5% | i | i | -6.5% | 13.9%
COC(=O)c1sccc1S(=O)(=O)N1CCN(c2ccc(C(C)=O)cc2)CC1 | nt | nt | i | i | nt | nt
Cn1nccc1C(=O)Oc1cccc(/C=N/NC(=O)c2ccccc2O)c1 | -0.6% | 2.6% | i | i | 11.3% | ?
CCOc1ccccc1OCC(=O)NCc1ccco1 | 16.4µM* | -16.7% | i | i | -25.9% | 12.8%
O=[N+]([O-])c1ccc2nc(NCCCO)nc(-c3ccccc3)c2c1 | 14.6µM* | -21.2% | i | ? | -17.2% | 24.0%
Oc1ccc(/C(Cc2ccccn2)=N\Nc2ccccc2)c(O)c1 | ? | ? | i | ? | 9.2µM* | ?
CCc1ccc(N2C(=O)CS(=O)(=O)C23C(=O)N(Cc2ccccc2F)c2ccccc23)cc1 (stereo not given) | nt | nt | i | i | nt | nt
CC1CC(C)CN(CCCNC(=O)c2csc3c2CCCC3)C1 (stereo not given) | ? | -10.8% | i | 16.4µM* | -8.4% | ?
